Source: PubChem BioAssay (National Center for Advancing Translational Sciences (NCATS))
An excerpt weighted towards active compounds, which were near 18% of everything screened.
CtBP-E1A blk: blocks the CtBP interaction with E1A. AlphaScreen GST-E1A/His-CtBP binding, 1536-well; hits give low values. activity change, % (no concentration beside the values). 0.49% of 340,000 active; in the data active means activity change below about -65%; inconclusive means mostly about -30% to -63%
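In 5 uL wells, 23 nL compound meets equimolar GST-E1A and His-CtBP (5X stock 125 nM each) for 2 h, 37 °C. Beads (5X, 50 ug/mL) then 1 h, 37 °C, dark.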
Six1-Eya2 inh: blocks human Six1 binding to Eya2; Q15475+O00167; activity change, % (no concentration beside the values); 0.56% of 360,000 active; AlphaScreen GST-Six1/His-Eya2 binding, biochemical; hits give low values; AID 651725; in the data active means activity change below about -65%; inconclusive means mostly about -30% to -63%
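Compounds are tested against tagged Six1 and Eya2 proteins bridged by glutathione donor and nickel acceptor beads; after a one-hour incubation at 37 °C without light, AlphaScreen emission is recorded.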
TDP1 cell CPT: DT40-hTDP1 cell growth loss with CPT. 12% of 420,000 active. Potency, µM (series often up to 46.2 µM), usual class: inhibitors. chicken DT40 Tdp1-/-;hTDP1 cells + 20 nM CPT, ATP luminescence, 48 h; further: nearly all actives have a fitted effect of over 55% in size
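Chicken DT40 Tdp1-/- cells stably complemented with human TDP1 were seeded at 400 cells/well in medium containing 20 nM camptothecin, exposed to pin-transferred compounds, and grown at 37 °C for at least 48 hr. Viability was read as ATP luminescence.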
IL1B secr inh: inhibitors of inflammasome signaling (IL-1 beta secretion). THP-1 LPS/ATP IL-1B secretion, AlphaLISA, 16 h; hits give low values. activity change, % at 57.5 µM. 4.7% of 360,000 active; in the data active means activity change below about -50%; inconclusive means mostly about -30% to -49%
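THP-1 cells pretreated 1 hr with compounds (up to 57.5 uM final), then stimulated with LPS (250 ng/mL final) plus ATP (1.25 mM final); secreted IL-1B measured by AlphaLISA after 16 hr, decreased signal indicating inhibition.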
TDP1 block: blocks human tyrosyl-DNA phosphodiesterase 1 | Potency, µM (titrated, usually from 130 µM), usual class: inhibitors | AID 485290 | 0.28% of 350,000 active | Q9NUW8 | recombinant TDP1, AlphaScreen DNA substrate cleavage; further: nearly all actives have a fitted effect of over 40% in size
Target sequence (Q9NUW8 whole entry, looked up): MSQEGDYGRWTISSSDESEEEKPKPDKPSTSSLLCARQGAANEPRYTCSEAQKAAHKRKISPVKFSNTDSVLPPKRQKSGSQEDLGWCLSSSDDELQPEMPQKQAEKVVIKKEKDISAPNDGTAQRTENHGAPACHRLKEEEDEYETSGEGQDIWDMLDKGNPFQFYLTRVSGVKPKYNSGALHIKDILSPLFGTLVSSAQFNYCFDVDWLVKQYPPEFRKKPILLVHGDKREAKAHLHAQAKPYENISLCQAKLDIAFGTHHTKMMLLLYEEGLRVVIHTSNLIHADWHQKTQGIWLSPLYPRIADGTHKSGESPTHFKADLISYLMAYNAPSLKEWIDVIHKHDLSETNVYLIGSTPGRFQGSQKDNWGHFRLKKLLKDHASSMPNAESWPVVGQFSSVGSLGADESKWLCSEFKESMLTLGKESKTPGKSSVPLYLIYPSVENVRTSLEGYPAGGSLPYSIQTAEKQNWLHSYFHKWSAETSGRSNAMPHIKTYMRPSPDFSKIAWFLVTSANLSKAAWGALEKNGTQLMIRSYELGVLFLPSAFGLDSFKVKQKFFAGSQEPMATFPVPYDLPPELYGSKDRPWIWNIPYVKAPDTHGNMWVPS
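Steps: enzyme plus compound, 15 min RT; add biotin/phosphotyrosine-FITC oligonucleotide (15 nM final), react 5 min; add donor/acceptor beads (10 ug/ml final), 10 min; read AlphaScreen. Tdp1 at 1 nM final.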
DT40 TDP1 no CPT: qHTS for Inhibitors of human tyrosyl-DNA phosphodiesterase 1 (TDP1): qHTS in cells in absence of CPT. DT40 Tdp1-/- hTDP1 cells, no CPT, ATP luminescence, 48 h. AID 686978, 2013. 15% of 420,000 active. Potency, µM (titrated, usually from 46.2 µM), hits mostly inhibitors; further: nearly all actives have a fitted effect of over 55% in size
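Luminescent ATP content (CellTiter-Glo) served as the growth readout. Knockout chicken DT40 cells expressing human TDP1 were exposed to compounds without camptothecin for a minimum 48 hr at 37 °C.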
A number is an active result; 0 = inactive; ? = inconclusive; - = no result given; [ ] = dose if it differs, or a comment. Unless noted, the call rests on the fitted dose curve; in most records, active means well fitted curve in the direction sought with a large enough effect; inconclusive means small, poorly fitted or top-dose-only effect, or another doubt; inactive means no such curve, though single readings can be large; an effect the other way counts as inactive or inconclusive.

SMILES	CtBP-E1A blk	Six1-Eya2 inh	TDP1 cell CPT	IL1B secr inh	TDP1 block	DT40 TDP1 no CPT
CN1CCN(CCCNC(=O)Cn2c(-c3cccs3)cc3ccccc32)CC1	-	-	?	-	0	?
COc1cc2c(cc1OC)CN(C1CCCN(Cc3cc(Cl)ccc3O)C1)CC2 (stereo not drawn)	0	0	16µM	0	0	?
CCOc1ccc(CNC(=S)N/N=C\c2ccc([N+](=O)[O-])cc2)cc1	0	0	16µM	0	0	8.2µM
CC(=O)N1c2ccc(S(=O)(=O)NCC3CCC(C(=O)Nc4cccc(C)n4)CC3)cc2CC1C (stereo not drawn)	0	0	25.9µM	0	0	18.4µM
CCN(CC)CCNC(=O)C(Cl)=C1C(Cl)=C(Cl)C(Cl)=C1Cl	0	0	?	-100	-	16µM
Cc1ccc(CCNC(=O)C2CCC(CNc3c(N4CCCC4)c(=O)c3=O)CC2)cc1 (stereo not drawn)	0	0	0	0	0	0
COc1cc(NC(=O)COC(=O)c2[nH]c(C)c(C(C)=O)c2C)cc(OC)c1	0	0	?	0	0	?
CC1(C)C2CCC1(C)C(OCC[N+](C)(C)CC(=O)OC1CCCCC1)C2 (stereo not drawn)	-	0	1.2µM	0	0	0.65µM
O=C(C=Cc1ccccc1)NCCNC(=O)C=Cc1ccccc1	0	0	0	0	-	0
O=C(Nc1cnn(Cc2c(Cl)cccc2Cl)c1)C(c1ccccc1)c1ccccc1	0	0	23µM	0	0	16µM
CCc1ccc2[nH]c(=O)c(CN(Cc3ccco3)C(=S)NCC3CCCO3)cc2c1 (stereo not drawn)	0	0	?	-115	0	?
CC1CCN(C(=O)CCN2C(=O)C3C4C=CC(C4)C3C2=O)CC1 (stereo not drawn)	-	0	0	0	0	0
C[C@@H]1NS(=O)(=O)[C@H]2C[C@@H]3C=C[C@]2(O3)[C@H]1OC(=O)c1ccc(C(C)(C)C)cc1	0	0	23.1µM	0	0	16.4µM
Cc1cc(C)c(/C=C/c2onc(C)c2S(=O)(=O)N2CCC(C(=O)N3CCN(c4ccccc4)CC3)CC2)c(C)c1	-	-	16µM	-	0	13µM
O=C(C=Cc1ccccc1)CC(c1ccccc1)N1CCOCC1 (stereo not drawn)	0	0	4.1µM	-98	-	3.3µM
CCN(CC(=O)Nc1ccc(NC(C)=O)cc1)C(=O)c1ccc(N2C(=O)c3ccccc3C2=O)cc1	-	0	0	0	-	0
CN1CCN(S(=O)(=O)c2ccc(N3CCN(c4ccc(O)cc4)CC3)c([N+](=O)[O-])c2)CC1	0	0	?	0	0[0.505 µM]	?
COC(=O)CNC(=O)C1Cc2ccccc2CN1S(=O)(=O)c1ccc(F)cc1 (stereo not drawn)	-	0	0	0	-	0
O=C(N/N=C\c1c(O)ccc2ccccc12)c1cncc(Br)c1	?	?	1.6µM	0	0	0.82µM
CCOc1ccccc1NC(=O)C1CCN(S(=O)(=O)c2cccc3nonc23)CC1	-	-	0	-	0	?
C=C(C)CN1C(=O)C2(OCCO2)c2ccccc21	0	0	0	0	-	0
COc1ccc(NC(=O)C(=O)NCCCn2ccnc2)cc1	0	0	0	0	0	0
CCOC(=O)c1[nH]c2ccc(OC)cc2c1NC(=S)N1CCN(c2ccccn2)CC1	0	0	0	0	0	0
O=C(NCCNC(=O)c1cc(OCC(F)(F)F)ccc1OCC(F)(F)F)Nc1ccc(Cl)cc1	0	0	0	0	0	0
O=[N+]([O-])c1nn(-c2ccc(Cl)cc2)n(O)c1=NCc1ccccc1Cl	0	0	0	0	0	?
SMILES	CtBP-E1A blk	Six1-Eya2 inh	TDP1 cell CPT	IL1B secr inh	TDP1 block	DT40 TDP1 no CPT
CNCc1cc(Cl)cc(OC)c1OC(C)C	0	0	0	0	0	0
COc1cc2cc(/C=C/C(=O)c3ccco3)c(Cl)nc2cc1OC	0	0	4.11µM	0	0	4.61µM
O=C(CN1C(=O)C(=O)N(C2CCCC2)C1=O)Nc1ccc(F)cc1F	0	0	0	0	0	0
CC(C)N1C(=O)S/C(=C\c2ccc(-c3ccc(Cl)c(C(=O)O)c3)o2)C1=O	-	0	?	0	25µM	?
Cc1ccc(C)c(N2CCN(C(=O)c3cccc(-n4c(C)nc5cccnc54)c3)CC2)c1	-	-	7.31µM	-	0	13µM
Cc1cc(C)c(S(=O)(=O)N2CCN(C(=O)c3cc4ccccc4oc3=O)CC2)c(C)c1	0	0	21µM	0	0	?
COc1cc(-c2cc(C(=O)N3CCN(c4ccccn4)CC3)c3ccccc3n2)cc(OC)c1OC	0	0	?	?	0	23.1µM
CCc1cccc(C)c1NC(=O)CSc1nnc(-c2cc3cc(Br)ccc3o2)n1CC	0	0	23µM	0	0	18µM
COc1ccc(N2CCN(C(=O)c3ccc4c(c3)N(Cc3cc(C)ccc3C)C(=O)c3ccccc3S4=O)CC2)cc1 (stereo not drawn)	-	-	15µM	-	0	12µM
COC(=O)c1cccc(NC(=O)Cc2coc3cc(OC)ccc23)c1	0	0	0	0	0	0
CCOCCCNC(=O)C(c1ccccc1)N(Cc1ccc2c(c1)OCO2)C(=O)c1ccc(NC(C)=O)cc1 (stereo not drawn)	-	-	?	-	0	0
CC1(C(=O)NCCN2CCOCC2)C=CCN1C(=O)c1ccccc1 (stereo not drawn)	0	0	0	0	0	0
O=C(COC(=O)[C@@H]1CCCN1C(=O)c1cccs1)Nc1ccc(F)cc1[N+](=O)[O-]	0	0	0	0	0	0
CCCC(=O)Nc1ccc(Cl)c(-c2nc3ncccc3o2)c1	?	?	0	0	-	0
COc1ccc(NC(=O)C2CC(=O)n3cnnc3S2)cc1 (stereo not drawn)	0	0	2.3µM	0	-	4.6µM
CCC(C)c1ccc(S(=O)(=O)N2CC(=O)Nc3ccccc32)cc1 (stereo not drawn)	0	0	0	0	0	?
Cc1ccc(C)c(N2CCN(C(=O)Cn3cccc3)CC2)c1	0	0	?	0	0	0
COc1ccc2nc(C)cc(SCC(=O)Nc3c(C)cccc3C)c2c1	0	0	?	0	0	?
CCc1cc2c(COC(=O)c3cccc(NS(C)(=O)=O)c3)cc(=O)oc2cc1O	0	0	16µM	0	0	10µM
CCS(=O)(=O)c1ccc(-c2csc(-c3ccccc3Cl)n2)c(Cl)c1Cl	0	0	?	0	0	23.1µM
CCCc1cc(=O)oc2c3c(cc(OCC(=O)N[C@@H](CSC)C(=O)O)c12)OC(C)(C)CC3	0	0	0	0	-	0
C[C@]12c3[nH]c4ccc(Cl)cc4c3CCN1C(=O)[C@@H](CC(=O)NCC13CC4CC(CC(C4)C1)C3)C[C@@H]2C(=O)N1CCCCC1	0	0	16µM	-60	0	16µM
O=C(COc1ccc(Br)cc1CO)N1CCCc2ccccc21	0	0	0	0	0	26µM
Nc1ncnc2c1ncn2[C@@H]1O[C@H](CNCC(O)CO)[C@@H](O)[C@H]1O (stereo partly drawn)	0	0	0	0	0	0
